In PubChem BioAssay:
The source made the active and inactive calls.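 How the source made its calls: active means fluorescence slope after compound addition differing from the mean of all screened samples at 99.7% confidence, in either direction; inactive means the rest.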

Molecular target: Alpha-2C adrenergic receptor (Homo sapiens) (UniProt P18825)
Experiment: modulators of alpha2C/GIRK thallium flux, primary screen, cell-based, HEK293 alpha2C/GIRK1/2 (AID 624);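 further: slope of fluorescence ratio to pre-addition baseline per second over 15 to 24 s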
Conditions: thallium flux BTC fluorescence, at 10 µM, actives lie on both sides

Sequence of Alpha-2C adrenergic receptor (Homo sapiens) (P18825 whole entry, looked up): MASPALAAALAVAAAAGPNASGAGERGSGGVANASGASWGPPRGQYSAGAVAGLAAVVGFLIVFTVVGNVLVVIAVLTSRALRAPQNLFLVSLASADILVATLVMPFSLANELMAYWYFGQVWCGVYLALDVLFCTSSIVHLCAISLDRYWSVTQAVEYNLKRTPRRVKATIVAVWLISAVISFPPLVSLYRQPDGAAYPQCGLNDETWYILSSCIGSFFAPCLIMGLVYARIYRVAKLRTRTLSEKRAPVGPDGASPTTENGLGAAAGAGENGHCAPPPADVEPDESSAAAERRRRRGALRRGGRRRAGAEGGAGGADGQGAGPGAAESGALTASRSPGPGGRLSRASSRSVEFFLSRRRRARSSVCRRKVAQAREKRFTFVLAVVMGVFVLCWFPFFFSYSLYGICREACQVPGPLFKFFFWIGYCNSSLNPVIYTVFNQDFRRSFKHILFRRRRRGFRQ

slope, inactive:
CC(Sc1nc(-c2ccccc2)cc(C(F)(F)F)n1)C(=O)N1CCC(C(N)=O)CC1 (stereo not given) 0.00612
CCOc1ccc(N2CC(C(=O)Nc3cccc(C)c3C)CC2=O)cc1 (stereo not given) 0.00361
CCC(=O)Nc1ccc(NC(=O)c2cccc(OC)c2)nc1 0.00556
CCOC(=O)Cc1nnc2c(Nc3ccccc3F)nc3nonc3n12 0.00616
Cc1cccc(N2CCN(C(=O)C3CCCN(S(=O)(=O)c4c(C)noc4C)C3)CC2)c1C (stereo not given) 0.00588
COc1ccc(N2CCN(Cc3nc(-c4ccc(Cl)cc4Cl)no3)CC2)cc1 0.00526
Cc1cc(C(F)(F)F)nn1Cc1ccc(C(=O)NCc2ccco2)o1 0.00427
C/C=C/c1ccc(OCCn2cncn2)c(OC)c1 0.00659
Cc1cnc(C(=O)Nc2nnc(C(C)C)s2)cn1 0.00641
Cc1nc2scc(-c3cccs3)c2c(=O)n1-n1cccc1 0.00572
COc1ccc(-c2nc(CSCC(=O)N3CCN(c4cccc(C)c4)C(C)C3)c(C)o2)cc1OC (stereo not given) 0.00539
O=C(OCC(=O)c1ccccc1Br)c1ccccn1 0.00716
CCCN(Cc1cc2ccc(C)cc2[nH]c1=O)C(=O)c1cccnc1 0.00624
CCOC(=O)C(CC)Sc1nc2c(c(=O)[nH]c(=O)n2C)n1C/C=C(/C)Cl (stereo not given) 0.00361
Cc1cc(C)n(C2=NS(=O)(=O)c3ccccc32)n1 0.00396
